# Laboratory results from the supplement of paper PMC8975748.
# Structures can show the parent of a compound that is named as a salt.
# Tested on: Saccharomyces cerevisiae BY4741 SeMeCo community
# Test: z-score of subpopulation abundance vs DMSO median, subpopulation auxotrophic for LUM; higher = larger share of this subpopulation than in DMSO controls
# Conditions: 10 µM; 24 h; SM minimal medium; subpopulation (auxotrophy): LUM
# In short: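 Cells of a Saccharomyces cerevisiae BY4741 community, carrying four plasmids that each restored one auxotrophy and encoded a distinct fluorescent protein, were pre-grown overnight to OD600 1.0 and diluted to 0.3. A 70 µl volume was added to 384-well plates acoustically predosed with library drugs (10 µM final) and grown 24 h in minimal SM medium. After paraformaldehyde fixation, automated confocal microscopy was used, with single-auxotroph fluorescent strains for thresholds and autofluorescence correction. The abundance of each subpopulation was scored as a z-score against the vehicle-well median.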
row,Compound,z-score of subpopulation abundance
1,CN[C@@H]1[C@H](O[C@H]2[C@H](O[C@H]3[C@H](O)[C@@H](O)[C@H](NC(=N)N)[C@@H](O)[C@@H]3NC(=N)N)O[C@@H](C)[C@]2(O)CO)O[C@@H](CO)[C@H](O)[C@H]1O [Dihydrostreptomycin sulfate],-0.71
2,C=CCc1ccc(O)c(-c2ccc(O)c(CC=C)c2)c1 [Honokiol],-1.08
3,COCCCN1CCC(NC(=O)c2cc(Cl)c(N)c3c2OCC3)CC1 [Prucalopride],-0.29
4,COCC(=O)Nc1cc(Sc2ccccc2)ccc1N=C(NC(=O)OC)NC(=O)OC [Febantel],0.02
5,CCn1cc(C(=O)O)c(=O)c2cc(F)c(N3CCNCC3)cc21 [Norfloxacin],-0.23
6,CC[C@H]1OC(=O)C[C@@H](O)[C@H](C)[C@@H](O[C@@H]2O[C@H](C)[C@@H](O[C@H]3C[C@@](C)(O)[C@@H](O)[C@H](C)O3)[C@H](N(C)C)[C@H]2O)[C@@H](CC=O)C[C@@H](C)C(=O)/C=C/C(C)=C/[C@@H]1CO[C@@H]1O[C@H](C)[C@@H](O)[C@@H](OC)[C@H]1OC [Tylosin],1.17
7,COC(=O)C1=C(C)NC(C)=C(C(=O)OC2CCCN(Cc3ccccc3)C2)C1c1cccc([N+](=O)[O-])c1 (stereo not given) [Benidipine HCl],0.29
8,CC1=C[C@H]2C(=O)O[C@H]3C[C@@H](C/C=C(\C)C[C@@H](C)/C=C/C=C4\CO[C@H](/C1=N\O)[C@@]42O)O[C@@]1(CC[C@H](C)[C@@H](C)O1)C3.CC[C@H]1O[C@]2(CC[C@@H]1C)C[C@@H]1C[C@@H](C/C=C(\C)C[C@@H](C)/C=C/C=C3\CO[C@@H]4/C(=N\O)C(C)=C[C@@H](C(=O)O1)[C@]34O)O2 [Milbemycin Oxime],-0.87
9,CC1=Nc2ccc(Cl)cc2S(=O)(=O)N1 [Diazoxide],-0.9
10,COc1ccc2cc(CCC(C)=O)ccc2c1 [Nabumetone],-0.43
11,CO/N=C(\C(=O)N[C@@H]1C(=O)N2C(C(=O)O)=C(CSc3nc(=O)c(O)nn3C)CS[C@H]12)c1csc(N)n1 [Ceftriaxone Sodium Trihydrate],-0.43
12,CO/N=C(\C(=O)N[C@@H]1C(=O)N2C(C(=O)OC(C)OC(C)=O)=C(COC(N)=O)CS[C@H]12)c1ccco1 (stereo not given in full) [Cefuroxime axetil],-0.64
13,CNCCCN1c2ccccc2CCc2ccccc21 [Desipramine Hydrochloride],-0.63
14,CCCCCOc1ccccc1/C(=C\SC)n1ccnc1 [Neticonazole Hydrochloride],3.33
15,CC(C(=O)O)c1ccc2c(c1)[nH]c1ccc(Cl)cc12 (stereo not given) [Carprofen],-1.52
16,CCC(C)n1ncn(-c2ccc(N3CCN(c4ccc(OCC5COC(Cn6cncn6)(c6ccc(Cl)cc6Cl)O5)cc4)CC3)cc2)c1=O (stereo not given) [Itraconazole],6.18
17,C=CCN1CCCC1CNC(=O)c1cc2nn[nH]c2cc1OC (stereo not given) [Alizapride HCl],0.44
18,CO/N=C(\C(=O)N[C@@H]1C(=O)N2C(C(=O)O)=C(CSc3nc(C)c(CC(=O)O)s3)CS[C@H]12)c1csc(N)n1 [Cefodizime Sodium],-0.74

row,Compound,z-score of subpopulation abundance
1,C[C@H](NCc1ccc(OCc2cccc(F)c2)cc1)C(N)=O [Safinamide Mesylate],0.24
2,Cc1ccnc(NS(=O)(=O)c2ccc(N)cc2)n1 [Sulfamerazine],0.98
3,N=C(N)NS(=O)(=O)c1ccc(N)cc1 [Sulfaguanidine],-0.49
4,C=C[C@H]1CN2CC[C@H]1C[C@@H]2[C@@H](O)c1ccnc2ccc(OC)cc12 [Quinidine sulfate],1.53
5,O=C(Nc1ccc(Oc2ccc(Cl)cc2)c(Cl)c1)c1cc(I)cc(I)c1O [Rafoxanide],-0.08
6,COC(=O)Nc1nc2cc(C(=O)c3ccccc3)ccc2[nH]1 [Mebendazole],0.4
7,Nc1nc(N)c2nc(-c3ccccc3)c(N)nc2n1 [Triamterene],-4.47
8,CC(=O)N1CCN(c2ccc(OCC3COC(Cn4ccnc4)(c4ccc(Cl)cc4Cl)O3)cc2)CC1 (stereo not given) [Ketoconazole],-0.27
9,Cc1onc(-c2ccccc2)c1C(=O)N[C@@H]1C(=O)N2[C@@H]1SC(C)(C)[C@@H]2C(=O)O [Oxacillin sodium monohydrate],0.47
10,CC[C@H]1OC(=O)[C@H](C)[C@@H](O[C@H]2C[C@@](C)(OC)[C@@H](O)[C@H](C)O2)[C@H](C)[C@@H](O[C@@H]2O[C@H](C)C[C@H](N(C)C)[C@H]2O)[C@](C)(O)C[C@@H](C)C(=O)[C@H](C)[C@@H](O)[C@]1(C)O [Erythromycin thiocyanate],-0.09
11,CCn1cc(C(=O)O)c(=O)c2cc(F)c(N3CCNC(C)C3)c(F)c21 (stereo not given) [Lomefloxacin HCl],1.32
12,CO[C@@]1(NC(=O)CSC[C@@H](N)C(=O)O)C(=O)N2C(C(=O)O)=C(CSc3nnnn3C)CS[C@@H]21 [Cefminox Sodium],-0.31
13,CNCCCC1c2ccccc2C=Cc2ccccc21 [Protriptyline hydrochloride],0.28
14,CC1CCc2c(N3CCC(O)CC3)c(F)cc3c(=O)c(C(=O)O)cn1c23 (stereo not given) [Nadifloxacin],0.27
15,C[n+]1ccccc1/C=N/O [Pralidoxime chloride],0.34
16,Oc1ccc(Cl)c2cccnc12 [Cloxiquine],22.1
17,N[C@H]1CONC1=O [L-Cycloserine],1.18
